Several values for one entry are separate records, joined by “and”; a condition that tells them apart may be missing. Identical values can stand only once. Hit rate of the full screen: of about 310,000 compounds, about 11,000 (3.5%) were called active. Inconclusive results (about 4%) are left out. The entries come from a sample that favours actives as a whole. Unmarked numbers belong to inactive results. Calls come from the whole dose curve; as a rule, active = well fitted inhibition curve with a large enough effect; inconclusive = small, poorly fitted or top-dose-only effect, or another doubt; inactive = no such curve, though single readings can be large or run the other way.
Potency is the fitted concentration of half-maximal effect.

This assay concerns the target 4'-phosphopantetheinyl transferase ffp (Bacillus subtilis) (UniProt Q9F4F7). Kind of assay: qHTS Assay for Inhibitors of Bacillus subtilis Sfp phosphopantetheinyl transferase (PPTase).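 For largest response in the series, negative = inhibition: 0% = enzyme reaction without inhibitor and -100% = no enzyme wells.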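 Note: the enzyme is Sfp with the accession as filed and its product quenches rhodamine fluorescence.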 The following applies: Biochemical Sfp PPTase activity. The method, boiled down:
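Reaction rates are the 30-min fluorescence difference (ex 525, em 598 nm) in wells containing 15 nM Sfp, 5 uM rhodamine-CoA and 12.5 uM BHQ-2-YbbR at pH 7.6 with 10 mM MgCl2.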
For orientation: qHTS replaces the single test concentration by a dilution series.
With `CC(C)CCN(C(=O)c1csnn1)C(C(=O)NC1CCCC1)c1ccccc1` (configuration not stated), the largest response in the series, negative = inhibition is 13.6%.
Same read-out and setting: the value for `Cc1ccc(C(=O)NC23CC4CC(CC(C4)C2)C3)c(Cl)c1` was 2.46%; that for `O=C(CSc1nnc(-c2cccnc2)n1Cc1ccco1)c1ccc(Cl)cc1` was 5.12%.
Same read-out and setting: the same measure for `COc1ccc(N(CC(=O)NCc2ccc(F)cc2)C(=O)CCC(=O)Nc2nccs2)cc1`: -11.5%; for `O=C(COc1ccccc1)Nc1ccc(C(=O)N2CCCC2)cc1`: 22.7%.
Turning to `CN(C)CCCN(C(=O)c1ccc(S(=O)(=O)N2CCCc3ccccc32)cc1)c1nc2ccc(F)cc2s1`, the Potency is 56.2 µM (active).
For `Cc1sc2ncn(CC(=O)NCCN(C)C)c(=O)c2c1S(=O)(=O)N1CCC(C)CC1`, the largest response in the series, negative = inhibition is 16.8%.
Same read-out and setting: the value for `O=C(Nc1cccc(F)c1)NC1CCCCCCC1` was 8.11%.
In the case of `Cc1ccc2nc3c(cc(C(=O)NCCc4ccccc4)c(=N)n3CC3CCCO3)c(=O)n2c1` (configuration not stated), the largest response in the series, negative = inhibition was 21.3%.
On the same count and under the same terms, the value for `CCN(CC)C(=O)CN(c1cccc([N+](=O)[O-])c1)S(=O)(=O)c1ccccc1` was 19.8%; that for `COc1ccc(-c2nc3c(s2)CCc2onc(-c4ccc(OC)cc4)c2-3)cc1` was 4.62%.
On the same count and under the same terms, the same measure for `S=c1[nH]nc(-c2cccs2)n1/N=C/c1cn(-c2ccccc2)nc1-c1ccc(Cl)cc1`: -17.4%.
Take `CC(=O)c1c(-c2ccccc2)c2ccccc2[nH]c1=O`: the largest response in the series, negative = inhibition is 28.5%.
On the same count and under the same terms, the same measure for `Cc1ccc(S(=O)(=O)NCCC(=O)Nc2cccc(S(N)(=O)=O)c2)cc1C`: -1.6%; for `CCn1c(-c2ccoc2C)n[nH]c1=S`: 11.6%; for `N#C/C(=C\c1ccc(O)c(O)c1)C(=O)NCc1ccccc1`: -22.3% and -19.4%.
The same measure, in the same setting: the same measure for `O=C(Nc1cccc(-c2nc3ccccc3[nH]2)c1)c1ccc(C(=O)Nc2cccc(-c3nc4ccccc4[nH]3)c2)cc1`: -19.4%.
Turning to `O=C(CN(C(=O)CNC(=O)c1cccs1)c1cccc(F)c1)NC1CCCCC1`, the largest response in the series, negative = inhibition was 6.32%.
Turning to `CCN(C(=O)CSc1ncn[nH]1)c1cccc2ccccc12`, the Potency was 39.8 µM (active).
Regarding `CC(=O)c1ccc(N2CCN(CC(O)c3ccccc3)CC2)cc1` (configuration not stated), the largest response in the series, negative = inhibition is 16.5%.
Same read-out and setting: the same measure for `S=C(Nc1ccc(Br)cc1)NC1CCN(Cc2ccccc2)CC1`: 5.78%; for `Cn1cccc1-c1nc2ccccc2n1C`: 1.06%.
On to `COc1ccc2[nH]c(=S)cc(C)c2c1`, for which the Potency is 39.8 µM (active).
Consider `Cc1cc(-c2n[nH]c(=S)n2/N=C/c2ccco2)n[nH]1`, for which the Potency is 79.4 µM (active).
As for `COc1ccc(-c2cc(C(=O)N(C)Cc3ccccc3)c3ccccc3n2)cc1`, the largest response in the series, negative = inhibition is -16.8%.
On the same count and under the same terms, the value for `COc1cccc2cc(-c3cc(=O)oc4cc(C)c(O)cc34)oc12` was -19.1%.
As to `O=C(c1ccc(Cl)cc1)c1cnc(Nc2ccccc2)s1`, the largest response in the series, negative = inhibition was -3.35%.
The same measure, in the same setting: the value for `COc1cccc(-n2c(N)cc(=O)nc2SCC(=O)Nc2cc(C)on2)c1` was 21.7%; that for `COc1ccc(NC(=O)CCCN2C(=O)C(c3ccccc3)Oc3cccnc32)cc1` (configuration not stated) was 1.64%.
On to `Cc1oc2c(F)c(F)c(F)c(F)c2c1S(=O)(=O)Nc1cccc(C(F)(F)F)c1`, for which the largest response in the series, negative = inhibition is 11.3%.
The same measure, in the same setting: the same measure for `O=C(CN1C(=O)c2ccccc2S1(=O)=O)NC1CCCCC1`: 15.6%.
As for `N#Cc1cccc(-c2ccc3ncnc(NCc4cccs4)c3c2)c1`, the largest response in the series, negative = inhibition is -14.8%.
As for `C=CCOc1cccc(CNCc2cccnc2)c1`, the largest response in the series, negative = inhibition is -13.5%.
Same read-out and setting: the value for `COC(=O)c1c(NC(=O)c2cccs2)sc2c1CCCC2` was 6.07%; that for `CCOC(=O)C1=C(C(=O)OCC)C(C(=O)OCC)N(S(=O)(=O)C(F)(F)F)c2ccccc21` (configuration not stated) was 6.6%; that for `CC(=O)NCC(=O)N1CCC(n2nccc2NC(=O)CCCc2ccccc2)CC1` was 13.4%.
As for `O=[N+]([O-])c1cc(Cl)cc(/C=N/NC(=S)Nc2cc(S(=O)(=O)N3CCOCC3)ccc2Cl)c1O`, the Potency was 56.2 µM (active).
As to `CC(=O)OCC1OC(C#CCCCc2ccccc2)C=CC1OC(C)=O` (configuration not stated), the largest response in the series, negative = inhibition is 17.9%.
Still for that read-out and setting: the same measure for `NC(=O)CC[C@@H]1NC(=O)[C@H](CO)NC(=O)c2cc([N+](=O)[O-])cc(I)c2NCC[C@@H](C(N)=O)NC1=O`: -7.09%.
In the case of `CC(C)OC(=O)c1cc(NC(=O)C2C3CCC(O3)C2C(=O)O)cc(C(=O)OC(C)C)c1` (configuration not stated), the largest response in the series, negative = inhibition is 12.5%.
Consider `Cc1cc(C)n(-c2ccc3nncn3n2)n1`, for which the largest response in the series, negative = inhibition was 10.3%.
As to `CN(CCc1ccccn1)C1CCCN(S(=O)(=O)c2ccccc2Cl)C1` (configuration not stated), the largest response in the series, negative = inhibition was 8.81%.
Still for that read-out and setting: the value for `COc1ccc(CCN2C(=O)C3CC=C(C)CC3C2=O)cc1OC` (configuration not stated) was 7.59%; that for `O=c1cc(O)nc(SCc2ccccc2Cl)[nH]1` was -17.3%.
As for `COc1ccc(NC(=O)CSc2nc(SC)ns2)c(OC)c1`, the largest response in the series, negative = inhibition was 8.6%.
As for `CC(=O)c1ccc(-c2ccc(Cn3c(C)nc4cc(N)c(C)nc43)cc2)cc1`, the largest response in the series, negative = inhibition was 5.24%.
On the same count and under the same terms, the value for `N#Cc1ccc(/C=C2\CCn3c2nc2cc(C(=O)O)ccc2c3=O)cc1` was 31.1%; that for `CCOC(=O)C1(Cc2ccccc2C)CCCN(C(=O)CN2C(=O)CSC2=O)C1` (configuration not stated) was 3.9%.
For `COc1ccc(CCNC(=O)Cc2ccc(C)cc2)cc1OC`, the Potency was 39.8 µM (active).
As for `CSc1ncccc1C(=O)NC1CCCCCC1`, the largest response in the series, negative = inhibition was 8.17%.
Still for that read-out and setting: the same measure for `O=C(Nc1ccnn1C1CCN(C/C=C/c2ccc(F)cc2)CC1)C1CCCC1`: -2.59%; for `CCSc1nc(-c2ccc(OC)cc2)cc(-c2ccc(OC)cc2)c1C#N`: 4.06%.
Take `Cc1c(C(=O)N2CCCC2)c(S(=O)(=O)NCC(C)c2ccccc2)c(C)n1C` (configuration not stated): the largest response in the series, negative = inhibition is -2.67%.
The same measure, in the same setting: the value for `COc1cccc(C2/C(=C(/O)c3ccc(F)cc3)C(=O)C(=O)N2CCN(C)C)c1` (configuration not stated) was -8.12%; that for `C#CC(C)(C)NC(=O)c1cnc(-c2ccccc2)nc1-c1ccccc1` was 8.13%.
The same measure, in the same setting: the value for `COc1ccccc1OCC(O)CN1CCOCC1` (configuration not stated) was 15.2%.
In the case of `CCOC(=O)C1Sc2[nH]c(=O)sc2C(c2ccc(Cl)cc2)C1C(=O)OCC` (configuration not stated), the Potency is 22.4 µM (active).
Take `Cc1ccc(CNC(=O)C2(C(F)(F)F)C/C(=C\Cc3ccccc3)CCCO2)o1` (configuration not stated): the Potency is 35.5 µM (active) and 50.1 µM (active).
With `CCOc1ccc(C(=O)Nc2ccc(CN3CCOCC3)cc2)cc1Cl`, the largest response in the series, negative = inhibition was 8.41%.
On the same count and under the same terms, the same measure for `CC1CCN(C(=S)NC(=O)c2ccccc2Br)CC1`: 14.1%; for `COCCn1c(SCC(=O)N2CCCCCC2)nc2c(c1=O)SCC2`: 4.45%; for `O=C(CCC1CCCN(C(=O)c2ccc(F)c(F)c2)C1)N1CCN(c2ccccn2)CC1` (configuration not stated): 7.09%.
As for `CCOC(=O)N1CCN(C(c2cccnc2)c2ccc3cccnc3c2O)CC1` (configuration not stated), the Potency is 20 µM (active).
`CCn1cc(S(=O)(=O)c2cccc(C)c2)c(=O)c2cc(F)c(N3CCN(C)CC3)cc21`: the largest response in the series, negative = inhibition was 4.71%.
As for `Cc1cc(N(C)C)nc(Cl)n1`, the largest response in the series, negative = inhibition is -4.8%.
Still for that read-out and setting: the value for `COc1ccc(N2C(=O)C3CCCN3C2c2cccs2)cc1` (configuration not stated) was -3.66%; that for `COc1ccc(Cn2c(=S)[nH]c3cc(C(=O)N4CCCCC4)ccc3c2=O)cc1` was -3.09%.
As to `O=C(CCCN1C(=O)/C(=C/c2ccco2)SC1=S)Nc1ccccc1`, the Potency is 31.6 µM (active).
As for `COc1ccccc1-n1c(-c2cc(-c3ccco3)[nH]n2)n[nH]c1=S`, the Potency was 50.1 µM (active).
As to `Cc1ccc(C(=O)NNc2ncnc3ccccc23)cc1`, the Potency was 70.8 µM (active).
Take `O=C(NCc1ccco1)c1cccn2c(=O)c3c4c(sc3nc12)CCCC4`: the Potency was 44.7 µM (active).
For the compound `COc1cc(OC)c(OC)cc1CN1CCN(C(=O)c2cccc3ccccc23)CC1`, the largest response in the series, negative = inhibition was -29.2%.
On the same count and under the same terms, the value for `CC1CCN(C(=O)C2CCN(S(=O)(=O)N3CCC4(CC3)OCCO4)CC2)CC1` was 17.9%; that for `Cc1ccc(OCCCC(=O)Nc2ccc(S(=O)(=O)Nc3cc(C)nc(C)n3)cc2)cc1` was 5.46%; that for `CCOC(=O)c1c(NC(=S)NC)sc2c1CCCC2` was 7.02%.
On the same count and under the same terms, the same measure for `COc1ccc(CNC(=O)C2CCN(C(=O)c3ccco3)CC2)cc1`: 5.46%.
In the case of `Cc1ccc(CNCc2ccc3c(c2)OCO3)c(C)c1`, the largest response in the series, negative = inhibition was -14.4%.
On the same count and under the same terms, the value for `CCOC(=O)c1ccc(NC(=O)Cc2cccs2)cc1` was 0.409%; that for `C[C@H](NC(=O)OC(C)(C)C)c1nnc(SCC(=O)Nc2ccc(Br)cc2)o1` was 20%; that for `COc1ccc(CNC(=O)C2CCN(C(=O)c3ccccc3)CC2)cc1` was 8.47%.
As to `c1ccc(Nc2n[nH]nc2-c2ccccc2)cc1`, the largest response in the series, negative = inhibition was 1.39%.
Same read-out and setting: the same measure for `CCOC(CNC(=O)C1CCN(S(=O)(=O)c2ccc3nc4c(c(C(=O)O)c3c2)CC(C)CC4)CC1)OCC` (configuration not stated): 9.57%; for `CCOC(=O)c1ccc(NC(=O)c2cccnc2)cc1`: 10.5%; for `NS(=O)(=O)c1ccc(CCNC(=O)CNC(=O)Cc2ccccc2)cc1`: -3.07%.
On the same count and under the same terms, the value for `C/C=C/C=N/NC(=O)c1ccncc1` was -22.5%.
`COc1ccc(CCNCc2c(-c3ccccc3)n(C)c3ccccc23)cc1`: the Potency was 79.4 µM (active).
`CCN(CC)c1ccc(NC(=O)c2ccc(Cl)nc2)cc1`: the largest response in the series, negative = inhibition was 2.36%.
On the same count and under the same terms, the same measure for `NNC(=O)c1nnn(-c2nonc2N)c1CN1CCCC1`: 14.1%.
With `CCc1ccc(NC(=O)N2CCN(c3ccccc3)CC2)cc1`, the largest response in the series, negative = inhibition is 3.63%.
Consider `Cc1cc(SCc2c(F)cccc2Cl)nc(=O)[nH]1`, for which the largest response in the series, negative = inhibition was 1.28%.
`CCc1c(C)[nH]c(=S)c(C#N)c1C`: the Potency is 12.6 µM (active).
As for `NNc1nnc(NN)c2ccccc12`, the Potency is 89.1 µM (active).
For `O=C(CN1C(=O)COc2ccc(Cl)cc21)N1CCOCC1`, the largest response in the series, negative = inhibition is 9.91%.
Take `CCn1c(-c2ccncc2)n[nH]c1=S`: the Potency is 39.8 µM (active).
The same measure, in the same setting: the same measure for `N#Cc1nc(-c2ccc(OCc3ccccc3)cc2)oc1NCCCN1CCOCC1`: 44.7 µM (active).
With `CNC(=O)C(=O)N/N=C/c1ccccn1`, the Potency was 79.4 µM (active).
With `COc1cc2c(cc1OC)CC(=O)N(CCCN(C)C[C@H]1Cc3cc(OC)c(OC)cc31)CC2`, the largest response in the series, negative = inhibition is 9.18%.
With `Cc1ccc2c(c1)C(c1ccccc1)N(C(=O)c1ccc(F)cc1)CC(=O)N2` (configuration not stated), the largest response in the series, negative = inhibition is -5.97%.
Regarding `CCc1nc(Nc2ccc(NC(C)=O)cc2)c2oc3ccccc3c2n1`, the largest response in the series, negative = inhibition is 3.27%.
On to `CCC(C)c1ccc(NC(=S)N2CCCC2)cc1` (configuration not stated), for which the largest response in the series, negative = inhibition was 7.33%.
Same read-out and setting: the same measure for `Cc1cc(S(=O)(=O)NCC(C)C)ccc1OCC(=O)NC1CC1`: 18.8%; for `CCOC(=O)C1(Cc2cccc(OC)c2)CCN(C(C)COC)CC1` (configuration not stated): 2.4%.

(Values after PubChem BioAssay AID1490 (National Center for Advancing Translational Sciences (NCATS), 2009).)
